The whole screen tested about 320,000 compounds, of which about 1,300 (0.41%) were called active. Another 3% or so got no clear call; they are omitted. How the calls were made is not given here. The list is a sample of the results. Results with a measured potency or affinity are listed apart.

The assay in a line: growth inhibition of non-replicating M. tuberculosis (AID 488890).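 Further: plate controls were DMSO cells for no effect and high antibiotic wells for full effect.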 The settings on record: Mycobacterium tuberculosis non-replicating, at 25 µM, stronger effect = higher value.
Broadly, the inhibition is the change of the read-out against control, counted positive when it falls. In the case of `COc1ccc(C(=O)/C=C\N2CCOCC2)cc1`, the inhibition came out at 10.4%.

As for `COCCNC(=S)N1CCC(NC(=O)Nc2ccc(C)cc2)CC1`, the inhibition is -2%.

Consider `O=C(NCCCNC(=O)c1ccco1)c1ccc(F)cc1`, for which the inhibition is -2.4%.

For the molecule `CC(=O)N1N=C(c2ccc(Cl)cc2)CC1c1ccc([N+](=O)[O-])cc1` (stereo not drawn), the inhibition is -10.2%.

In the case of `O=C(c1ccc([N+](=O)[O-])cc1)N1CCSC1c1ccc(Cl)cc1` (stereo not drawn), the inhibition turned out to be 6.9%.

Take `COc1ccccc1CNC(=O)CCCn1nc(C)c2c(C)n(-c3ccccc3)nc2c1=O`: the inhibition amounted to 5.28%.

As for `O=C(CNC(=O)N1CC(=O)Nc2ccccc21)Nc1cc(Cl)ccc1Cl`, the inhibition came out at 5.7%.

For the molecule `CN1C(=O)N(C)C(c2ccccc2Cl)C2=C1CC(C)(C)CC2=O` (stereo not drawn), the inhibition came to 1.21%.

As to `O=C(O)c1ccc(N=N/C(=N\Nc2ccc(C(=O)O)cc2)c2ccccc2)cc1`, the inhibition was 29.9%.

As for `Brc1ccc(N/N=C(/N=Nc2nn[nH]n2)c2ccccc2)cc1`, the inhibition stood at 76.2%.

With `CCOC(=O)c1nc(C)nc(Sc2n[nH]c(-c3cc(C(F)(F)F)cc(C(F)(F)F)c3)n2)c1C`, the inhibition stood at 46.5%.

Regarding `O=C(O)c1ccccc1C(=O)Nc1ccc(S(=O)(=O)NC2CCCCC2)cc1`, the inhibition was -4.02%.

`CCC(C)C(NC(=O)c1ccccc1NC(=O)c1ccc(OC)cc1)C(=O)NCCCn1ccnc1` (stereo not drawn): the inhibition was 7.04%.

Regarding `CC1(N(O)/C=C2\C=CC=CC2=O)CCCCC1=O` (stereo not drawn), the inhibition was 3.64%.

Take `O=C(CN1CCN(S(=O)(=O)c2ccccc2F)CC1)Nc1ccccc1C(=O)c1ccccc1`: the inhibition worked out at 27.9%.

With `C/C(=N\OC(=O)c1c(-c2c(F)cccc2Cl)noc1C)c1nccs1`, the inhibition stood at 4.04%.

As to `Cc1onc(-c2c(Cl)cccc2Cl)c1C(=O)O/N=C(\C#N)c1c(Cl)cccc1Cl`, the inhibition stood at 4.59%.

As for `Cc1onc(-c2cccc(Cl)c2Cl)c1C(=O)O/N=C(\N)c1ccc([N+](=O)[O-])o1`, the inhibition amounted to 60%.

For `Cc1onc(-c2ccccc2Cl)c1C(=O)O/N=C(\N)c1ccccc1`, the inhibition is 10.2%.

As for `O=C(O)c1cccc2c1C(=O)c1ccc(-c3ccc(OC(F)(F)F)cc3)cc1S2(=O)=O`, the inhibition was -2.64%.

For `O=[N+]([O-])c1cc(/C=N/OCc2c(Cl)cccc2Cl)ccc1N1CCOCC1`, the inhibition was found to be 22.5%.

As for `COC(=O)N1CCN(c2ccc(Cl)c(Cl)c2)CC1`, the inhibition is 39%.

As to `CCOC(=O)N1CCN(c2ccc(Cl)c(Cl)c2)CC1`, the inhibition stood at 75.6%.

For `Cc1cc(Cl)c(S(=O)(=O)N2CCN(c3cccc(C)c3C)CC2)cc1OCC(N)=O`, the inhibition stood at 6.33%.

In the case of `COC(=O)c1[nH]c2ccc(C)cc2c1NC(=O)C1=COCCO1`, the inhibition came out at 2.53%.

Take `C/C(=N/NC(=O)CNC(=O)c1ccccn1)c1cccc([N+](=O)[O-])c1`: the inhibition is -4.01%.

For the molecule `O=C(N/N=C(\c1ccccc1)c1cccnc1)c1ccc(O)cc1`, the inhibition was -6.44%.

Take `COc1ccc(C(=O)NCCNC(=O)c2ccccn2)cc1`: the inhibition is -3.54%.

In the case of `O=C(N/N=C(\c1ccccc1)c1cccnc1)c1cc(O)ccc1O`, the inhibition was 30.3%.

Regarding `COc1ccc(C(=O)NNC(=O)c2ccccn2)cc1`, the inhibition amounted to 12.8%.

Take `O=C(c1cccc([N+](=O)[O-])c1)c1ccccn1`: the inhibition came out at 2.21%.

With `COc1cccc(C(=O)NCCNC(=O)c2ccccn2)c1`, the inhibition is -10.9%.

Consider `COc1cc(C(=O)N/N=C(\c2ccccc2)c2ccccn2)cc(OC)c1OC`, for which the inhibition was determined as 43.4%.
